Source: PubChem BioAssay (NCI)
The panel holds about 83,000 compounds, 20% with a hit somewhere; the sample as a whole holds those more often.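 For each line, cells grew in 96-well plates with the test compound present at a single concentration for 48 hours.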 A number with no mark means an inactive call. The source made the active and inactive calls. How the source made its calls: active means growth percent below 10; inactive means the rest.

Tests used:
Experiment in all cases: NCI-60 one-dose screen, 48 h (100 = growth as untreated, 0 = no growth, -100 = all killed)
Conditions in all cases: 10 µM unless noted
[1] = tested on: NCI-H23 lung
[2] = tested on: NCI-H226 lung
[3] = tested on: NCI-H322M lung
[4] = tested on: HOP-62 NSCLC
[5] = tested on: NCI-H460 lung
[6] = tested on: HOP-92 NSCLC
[7] = tested on: NCI-H522 lung
[8] = tested on: A549/ATCC NSCLC
[9] = tested on: 786-0 renal
[10] = tested on: COLO 205 colon

## C=C1C(=O)O[C@H]2[C@H]1CC/C(CNC(=O)/C=C/c1ccc(Br)cc1)=C\CC[C@@]1(C)O[C@@H]21
[1]
  growth: -9.66% (active)
[2]
  growth: 12.3%
[3]
  growth: 39.6%
[4]
  growth: 41.2%
[5]
  growth: 4.75% (active)
[6]
  growth: -26.2% (active)
[7]
  growth: -71.2% (active)
[8]
  growth: 14.2%
[9]
  growth: -63.4% (active)
[10]
  growth: -64.9% (active)

## COC(=O)N[C@H]1CCc2cc(OC)c(OC)c(OC)c2-c2ccc(SC)c(=O)cc21
[1]
  growth: 23.3%
[2]
  growth: -3.52% (active)
[3]
  growth: 29.8%
[4]
  growth: 23.4%
[5]
  growth: 2.04% (active)
[6]
  growth: 15.2%
[7]
  growth: -17.9% (active)
[8]
  growth: 13.6%
[9]
  growth: 14.1%
[10]
  growth: -18.6% (active)

## COc1cc2c(cc1[N+](=O)[O-])-c1ccc([N+](=O)[O-])cc1/C2=N/NC(N)=S
[1]
  growth: 71.5%
[2]
  growth: 62.6%
[3]
  growth: 93.9%
[4]
  growth: 99.9%
[5]
  growth: 29.6%
[6]
  growth: 78.3%
[7]
  growth: 35.5%
[8]
  growth: 69.2%
[9]
  growth: 70.6%
[10]
  growth: 66.7%

## O=C1c2cccnc2C(=O)c2nc3cc(N4CCN(C5CC5)CC4)ccc3nc21
[1]
  growth: -56.5% (active)
[2]
  growth: -49.1% (active)
[3]
  growth: -96.7% (active)
[4]
  growth: -56.6% (active)
[5]
  growth: -54.1% (active)
[6]
  growth: 62.5%
[7]
  growth: -50.5% (active)
[8]
  growth: -53.3% (active)
[9]
  growth: 28.1%
[10]
  growth: -68.3% (active)

## CC(C)[N+](C)(CCOC(COc1ccccc1)COc1ccccc1)C(C)C
[1]
  growth: 84.1%
[2]
  growth: 91.2%
[3]
  growth: 101%
[4]
  growth: 98.6%
[5]
  growth: 106%
[6]
  growth: 72.2%
[7]
  growth: 68%
[8]
  growth: 92.5%
[9]
  growth: 102%
[10]
  growth: 67.9%

## COc1ccc(C(O)c2cc3c(N)c(C(=O)Nc4ccc(Br)cc4)sc3nc2C)cc1 (stereo not given)
[1]
  growth: 38.1%
[2]
  growth: 42.4%
[3]
  growth: 39.4%
[4]
  growth: 23%
[5]
  growth: 6.2% (active)
[6]
  growth: 44.1%
[7]
  growth: 6.85% (active)
[8]
  growth: 24.3%
[9]
  growth: 50.3%
[10]
  growth: 11.3%

## O=C(Nc1nc2ccc(S(=O)(=O)Nc3ccc(C4(C(F)(F)F)CC4)cc3)cc2[nH]1)c1cnccn1
[1]
  growth: 43.6%
[2]
  growth: 54.1%
[3]
  growth: 46.6%
[4]
  growth: 51.5%
[5]
  growth: 8.38% (active)
[6]
  growth: 39.3%
[7]
  growth: 26.9%
[8]
  growth: 35.1%
[9]
  growth: 33.9%
[10]
  growth: 35.1%

## CCCOc1nc(SCCC)nc2c1cnn2-c1ccccc1
[1]
  growth: 93.8%
[2]
  growth: 96.6%
[3]
  growth: 137%
[4]
  growth: 126%
[5]
  growth: 101%
[6]
  growth: 98.2%
[7]
  growth: 3.95% (active)
[8]
  growth: 100%
[9]
  growth: 105%
[10]
  growth: 103%

## O=C(O)CCCCCCCCCCCCCCC(=O)O
[1]
  growth: 103%
[2]
  growth: 85.3%
[3]
  growth: 100%
[4]
  growth: 99.1%
[5]
  growth: 110%
[6]
  growth: 85.1%
[7]
  growth: 89.6%
[8]
  growth: 90.5%
[9]
  growth: 102%
[10]
  growth: 108%

## COc1cc(C2NC(c3cc(OC)c(OC)c(OC)c3)C(C#N)(C#N)C2(C#N)C#N)cc(OC)c1OC (stereo not given)
[1]
  growth: 101%
[2]
  growth: 91.5%
[3]
  growth: 100%
[4]
  growth: 94.8%
[5]
  growth: 104%
[6]
  growth: 96.5%
[7]
  growth: 95.6%
[8]
  growth: 103%
[9]
  growth: 97%
[10]
  growth: 101%

## CC1(C)CN(c2cnc(C(=O)Nc3cc(F)cc4cccnc34)cn2)CCN1
[1]
  growth: 88.8%
[2]
  growth: 92.7%
[3]
  growth: 85.4%
[4]
  growth: 91.8%
[5]
  growth: 82.5%
[6]
  growth: 64.6%
[7]
  growth: 41%
[8]
  growth: 92.5%
[9]
  growth: 78.9%
[10]
  growth: 19.7%

## COc1ccc(C(O)c2cc3c(N)c(C(=O)Nc4ccc(Cl)cc4)sc3nc2C)cc1 (stereo not given)
[1]
  growth: 32.7%
[2]
  growth: 45.3%
[3]
  growth: 44.6%
[4]
  growth: 29.2%
[5]
  growth: 5.37% (active)
[6]
  growth: 49.3%
[7]
  growth: 7.8% (active)
[8]
  growth: 29.5%
[9]
  growth: 55.2%
[10]
  growth: 13.6%

## O=CNc1cc(Cl)cc(Cl)c1
[1]
  growth: 102%
[2]
  growth: 102%
[3]
  growth: 104%
[4]
  growth: 102%
[5]
  growth: 104%
[6]
  growth: 106%
[7]
  growth: 95.4%
[8]
  growth: 102%
[9]
  growth: 104%
[10]
  growth: 107%

## Cc1c2c(cc[n+]1Cc1ccc(F)cc1)c1ccc(OCc3cccc(F)c3)cc1n2Cc1cccc(F)c1
[1]
  growth: -58.1% (active)
[2]
  growth: -66.9% (active)
[3]
  growth: -72.1% (active)
[4]
  growth: -91.2% (active)
[5]
  growth: -78% (active)
[6]
  growth: -73.9% (active)
[7]
  growth: -80.1% (active)
[8]
  growth: 25.1%
[9]
  growth: -85.8% (active)
[10]
  growth: -91.1% (active)

## CCOC(=O)C1CC(=O)c2cc(OC)c(OC)cc2C1 (stereo not given)
[1]
  growth: 101%
[2]
  growth: 92.6%
[3]
  growth: 123%
[4]
  growth: 96%
[5]
  growth: 110%
[6]
  growth: 84%
[7]
  growth: 84.9%
[8]
  growth: 100%
[9]
  growth: 96.2%
[10]
  growth: 127%

## CCc1c(Nc2ccc(C)cc2)nc(N)[nH]c1=O
[1]
  growth: 103%
[2]
  growth: 102%
[3]
  growth: 103%
[4]
  growth: 98.7%
[5]
  growth: 108%
[6]
  growth: 93.7%
[7]
  growth: 90.5%
[8]
  growth: 99.5%
[9]
  growth: 100%
[10]
  growth: 108%

## COc1ccc(/C(=C\c2ccccc2)C(=O)O)cc1OC
[1]
  growth: 93.6%
[2]
  growth: 83.5%
[3]
  growth: 98%
[4]
  growth: 2.18% (active)
[5]
  growth: 101%
[6]
  growth: 97.9%
[7]
  growth: 101%
[8]
  growth: 102%
[9]
  growth: 104%
[10]
  growth: 100%

## CC(=O)Nc1ccc(C(=O)Nc2cc(-c3ccccc3)ccc2N)cc1
[1]
  growth: 86.4%
[2]
  growth: 124%
[3]
  growth: 79.5%
[4]
  growth: 67.7%
[5]
  growth: 59.7%
[6]
  growth: 69.2%
[7]
  growth: 55.6%
[8]
  growth: 74.2%
[9]
  growth: 97.9%
[10]
  growth: 35.5%

## Fc1ccc(C2CC(c3cccc(Nc4ccncc4)c3)=NN2c2cc(Cl)cc(Cl)c2)cc1 (stereo not given)
[1]
  growth: 80.2%
[2]
  growth: 90.5%
[3]
  growth: 73%
[4]
  growth: 44.4%
[5]
  growth: -75.5% (active)
[6]
  growth: 58.3%
[7]
  growth: 73%
[8]
  growth: 29.1%
[9]
  growth: 102%
[10]
  growth: -54.5% (active)

## Cc1ccc2[nH]c(=S)n(-c3ccc(S(=O)(=O)Nc4ccc(Cl)nn4)cc3)c(=O)c2c1
[1]
  growth: 101%
[2]
  growth: 98.9%
[3]
  growth: 110%
[4]
  growth: 104%
[5]
  growth: 104%
[6]
  growth: 104%
[7]
  growth: 92.5%
[8]
  growth: 103%
[9]
  growth: 60.7%
[10]
  growth: 110%

## CCN1C(=O)N(CC)C2C1NN=c1s/c(=C3\C(=O)Nc4ccccc43)c(=O)n12 (stereo not given)
[1]
  growth: 37.3%
[2]
  growth: 93.2%
[3]
  growth: 43.5%
[4]
  growth: 5.9% (active)
[5]
  growth: 9.09% (active)
[6]
  growth: -4.18% (active)
[7]
  growth: 2.21% (active)
[8]
  growth: 28.8%
[9]
  growth: 27.7%
[10]
  growth: -25.1% (active)

## CS(=O)(=O)Nc1cc(-c2ccc3ncnc(Nc4ccc5[nH]ncc5c4)c3c2)cnc1Cl
[1]
  growth: 86%
[2]
  growth: 75%
[3]
  growth: 74.1%
[4]
  growth: 55.2%
[5]
  growth: 94.1%
[6]
  growth: 0.913% (active)
[7]
  growth: 60.6%
[8]
  growth: 91.8%
[9]
  growth: 79.6%
[10]
  growth: 81.7%

## O=S(=O)(c1ccccc1)N1CCCc2ccccc21
[1]
  growth: 102%
[2]
  growth: 104%
[3]
  growth: 99%
[4]
  growth: 94.2%
[5]
  growth: 107%
[6]
  growth: 88.5%
[7]
  growth: 82.2%
[8]
  growth: 91.4%
[9]
  growth: 102%
[10]
  growth: 112%

## COc1cccc(CNCCN2C(=O)c3ccc4c5c(ccc(c35)C2=O)C(=O)N(CCNCc2cccc(OC)c2)C4=O)c1
[1]
  growth: 87.2%
[2]
  growth: 95.8%
[3]
  growth: 89.9%
[4]
  growth: 105%
[5]
  growth: 46.8%
[6]
  growth: 99.9%
[7]
  growth: 86.9%
[8]
  growth: 46.2%
[9]
  growth: 81%
[10]
  growth: 53.7%

## COc1cc(OC)cc(C2C3=C(COC3=O)Nc3cc(OC)ccc32)c1 (stereo not given)
[1]
  growth: 12.1%
[2]
  growth: -3.11% (active)
[3]
  growth: 50.5%
[4]
  growth: 22%
[5]
  growth: 4.2% (active)
[6]
  growth: 52.6%
[7]
  growth: -40.5% (active)
[8]
  growth: 16.6%
[9]
  growth: 11%
[10]
  growth: -74.1% (active)

## C=C(C)[C@@H]1CC[C@]2(C(=O)O)CC[C@]3(C)[C@H](CC[C@@H]4[C@@]5(C)C[C@@H](CC#Cc6ccc(Br)cc6)C(=O)C(C)(C)[C@@H]5CC[C@]43C)[C@@H]12
[1]
  growth: 31.2%
[2]
  growth: 17.3%
[3]
  growth: 65.7%
[4]
  growth: 52.3%
[5]
  growth: 42.3%
[6]
  growth: 65.8%
[7]
  growth: 17.3%
[8]
  growth: 33.1%
[9]
  growth: 63.1%
[10]
  growth: 69.1%
